Assay results: PubChem BioAssay (NCI)
The panel holds about 83,000 compounds, 20% with a hit somewhere; the sample as a whole holds those more often.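 Compound tested at a single concentration for 48 hours in 96-well plates; a percent growth value below 10 was scored as active.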 Calls of active or inactive are those of the source.

Columns and labels:
Assay in all cases: NCI-60 one-dose screen, 48 h (100 = growth as untreated, 0 = no growth, -100 = all killed)
Details in all cases: 10 µM unless noted
NCI-H23 lung = test system: NCI-H23 lung
NCI-H226 lung = test system: NCI-H226 lung
NCI-H322M lung = test system: NCI-H322M lung
HOP-62 NSCLC = test system: HOP-62 NSCLC
NCI-H460 lung = test system: NCI-H460 lung
HOP-92 NSCLC = test system: HOP-92 NSCLC
NCI-H522 lung = test system: NCI-H522 lung
A549/ATCC NSCLC = test system: A549/ATCC NSCLC
786-0 renal = test system: 786-0 renal
COLO 205 colon = test system: COLO 205 colon
DU-145 prostate = test system: DU-145 prostate
K-562 leukemia = test system: K-562 leukemia
MALME-3M melanoma = test system: MALME-3M melanoma
MDA-MB-231 breast = test system: MDA-MB-231 breast
RXF 393 renal = test system: RXF 393 renal
SF-268 CNS = test system: SF-268 CNS
SF-295 CNS = test system: SF-295 CNS
SF-539 CNS = test system: SF-539 CNS
UACC-257 melanoma = test system: UACC-257 melanoma
M14 melanoma = test system: M14 melanoma

Measured: growth

Cn1cc(-c2nc3c(F)cc4[nH]ncc4c3c3c2CCCC3)c(C(F)(F)F)n1
inactive: NCI-H23 lung 37.7% | NCI-H226 lung 67.3% | NCI-H322M lung 47.6% | HOP-62 NSCLC 31% | NCI-H460 lung 37.5% | A549/ATCC NSCLC 17.3% | 786-0 renal 42.7% | COLO 205 colon 35.6% | DU-145 prostate 52.3% | K-562 leukemia 19.3% | MALME-3M melanoma 59.7% | MDA-MB-231 breast 48.9% | RXF 393 renal 23% | SF-268 CNS 47.7% | SF-295 CNS 49.2% | SF-539 CNS 27.9% | UACC-257 melanoma 53.5% | M14 melanoma 30.1%
active: HOP-92 NSCLC -7.54% | NCI-H522 lung 0.529%

Cc1ccccc1N1CCN(C(=S)c2ccccc2)CC1
active: UACC-257 melanoma -18%
inactive: NCI-H23 lung 81.3% | NCI-H226 lung 92.1% | NCI-H322M lung 102% | HOP-62 NSCLC 95.2% | NCI-H460 lung 92.4% | HOP-92 NSCLC 97.9% | NCI-H522 lung 47.8% | A549/ATCC NSCLC 87.4% | 786-0 renal 103% | COLO 205 colon 106% | DU-145 prostate 114% | K-562 leukemia 107% | MALME-3M melanoma 103% | MDA-MB-231 breast 93.9% | RXF 393 renal 96.6% | SF-268 CNS 105% | SF-295 CNS 69.5% | SF-539 CNS 94.7% | M14 melanoma 101%

Cc1cc(NCCCNc2ccnc3cc(Cl)ccc23)nc(Nc2ccc(C(=O)N3CCCCC3)cc2)n1
active: NCI-H460 lung 9.68% | NCI-H522 lung -11.6% | 786-0 renal -29.5% | COLO 205 colon -32.1% | K-562 leukemia 0.0536% | MALME-3M melanoma -90.5% | MDA-MB-231 breast -38.7% | RXF 393 renal -63.9% | SF-295 CNS -34% | SF-539 CNS -75.1% | UACC-257 melanoma -72.9% | M14 melanoma -68.3%
inactive: NCI-H23 lung 52.5% | NCI-H226 lung 108% | NCI-H322M lung 17.8% | HOP-62 NSCLC 73.8% | HOP-92 NSCLC 83.8% | A549/ATCC NSCLC 20.5% | DU-145 prostate 36.6% | SF-268 CNS 10.2%

CC1(C)N=C(N)N=C(N)N1c1cc(Cl)ccc1Cl
inactive: NCI-H23 lung 74.4% | NCI-H226 lung 94.3% | NCI-H322M lung 119% | HOP-62 NSCLC 92.8% | NCI-H460 lung 32.3% | HOP-92 NSCLC 94% | NCI-H522 lung 52.7% | A549/ATCC NSCLC 86.7% | 786-0 renal 110% | COLO 205 colon 87.5% | K-562 leukemia 71.2% | MALME-3M melanoma 125% | MDA-MB-231 breast 92.6% | RXF 393 renal 78.7% | SF-268 CNS 75.1% | SF-295 CNS 51.5% | SF-539 CNS 85.8% | UACC-257 melanoma 94.7% | M14 melanoma 94%
active: DU-145 prostate 6.66%

Cc1cn(C)cn1
inactive: NCI-H23 lung 97.7% | NCI-H226 lung 108% | NCI-H322M lung 116% | HOP-62 NSCLC 111% | NCI-H460 lung 106% | HOP-92 NSCLC 81.8% | NCI-H522 lung 89.3% | A549/ATCC NSCLC 94.2% | 786-0 renal 97.9% | COLO 205 colon 125% | DU-145 prostate 107% | K-562 leukemia 106% | MALME-3M melanoma 96.1% | MDA-MB-231 breast 112% | RXF 393 renal 117% | SF-268 CNS 106% | SF-295 CNS 105% | SF-539 CNS 110% | UACC-257 melanoma 90.2% | M14 melanoma 103%

CC(=O)Nc1sc2c(c1-c1nc3ccccc3s1)CNC2
inactive: NCI-H23 lung 24.9% | NCI-H226 lung 26% | NCI-H322M lung 14.5% | HOP-62 NSCLC 18.6% | A549/ATCC NSCLC 14.1% | 786-0 renal 28.4% | DU-145 prostate 25.6% | K-562 leukemia 13.2% | MALME-3M melanoma 19% | MDA-MB-231 breast 21.9% | RXF 393 renal 18% | SF-268 CNS 40.4% | SF-295 CNS 13.3% | SF-539 CNS 28.4% | UACC-257 melanoma 27.6% | M14 melanoma 21.9%
active: NCI-H460 lung 8.68% | HOP-92 NSCLC 0.851% | NCI-H522 lung -12.5% | COLO 205 colon 8.21%

COC(=O)c1c2c(c[n+]([O-])c1C)C(=O)C=C(NCc1ccccc1)C2=O
active: NCI-H23 lung -39.1% | NCI-H226 lung -90.8% | NCI-H322M lung -100% | HOP-62 NSCLC -95.3% | NCI-H460 lung -79.8% | HOP-92 NSCLC -74.5% | NCI-H522 lung -57.9% | A549/ATCC NSCLC -64.2% | 786-0 renal -69% | COLO 205 colon -73.7% | DU-145 prostate -94.7% | K-562 leukemia -29% | MALME-3M melanoma -100% | MDA-MB-231 breast -17.7% | RXF 393 renal -94.1% | SF-268 CNS -51.6% | SF-295 CNS -93.7% | SF-539 CNS -99% | UACC-257 melanoma -92.2% | M14 melanoma -92.2%

O=C(Nc1cccnc1Nc1ccccc1)c1cn(Cc2cccc(Oc3ccccc3)c2)nn1
inactive: NCI-H23 lung 68.3% | NCI-H226 lung 64.7% | NCI-H322M lung 71.8% | HOP-62 NSCLC 78.6% | NCI-H460 lung 42.6% | HOP-92 NSCLC 71.2% | NCI-H522 lung 61.3% | A549/ATCC NSCLC 57.9% | 786-0 renal 56.7% | COLO 205 colon 107% | DU-145 prostate 69.8% | K-562 leukemia 33% | MALME-3M melanoma 56.3% | MDA-MB-231 breast 57.3% | RXF 393 renal 50.1% | SF-268 CNS 53.6% | SF-295 CNS 52.3% | SF-539 CNS 42% | UACC-257 melanoma 73% | M14 melanoma 27.5%

O=c1c2ccccc2n(C[C@H]2CO2)c2ccccc12
active: NCI-H23 lung -58.2% | HOP-62 NSCLC -12.8% | NCI-H460 lung -40.5% | HOP-92 NSCLC -3.5% | NCI-H522 lung -37.5% | A549/ATCC NSCLC -37.2% | 786-0 renal -14.1% | COLO 205 colon 2.46% | DU-145 prostate 2.26% | K-562 leukemia 8.2% | MALME-3M melanoma -74.3% | MDA-MB-231 breast 5.95% | RXF 393 renal -67.1% | SF-268 CNS -8.61% | SF-295 CNS 5.39% | SF-539 CNS -22.1% | UACC-257 melanoma -10.1% | M14 melanoma 6.45%
inactive: NCI-H226 lung 51.4% | NCI-H322M lung 20%

O=C(/C=C/c1cn(-c2ccccc2)nc1-c1ccccc1)CCC(=O)NO
inactive: NCI-H23 lung 99.3% | NCI-H226 lung 93.9% | NCI-H322M lung 106% | HOP-62 NSCLC 93.3% | NCI-H460 lung 113% | HOP-92 NSCLC 109% | NCI-H522 lung 79.5% | A549/ATCC NSCLC 91.5% | 786-0 renal 97.3% | COLO 205 colon 107% | DU-145 prostate 112% | K-562 leukemia 99.6% | MALME-3M melanoma 104% | MDA-MB-231 breast 105% | RXF 393 renal 102% | SF-268 CNS 97% | SF-295 CNS 96.1% | SF-539 CNS 113% | UACC-257 melanoma 92.7% | M14 melanoma 100%

COc1ccc(Cl)cc1Nc1nc(C(F)(F)F)ccc1C(=O)N/N=C/c1ccc([N+](=O)[O-])cc1
inactive: NCI-H23 lung 18% | NCI-H226 lung 13.6% | HOP-62 NSCLC 11.4% | DU-145 prostate 12.8% | MALME-3M melanoma 11.5% | RXF 393 renal 13% | SF-268 CNS 15.3% | SF-539 CNS 10.8% | M14 melanoma 36.2%
active: NCI-H322M lung -1.09% | NCI-H460 lung 0.872% | HOP-92 NSCLC -47.7% | NCI-H522 lung -8.55% | A549/ATCC NSCLC 6.02% | 786-0 renal 8.42% | COLO 205 colon 9.91% | K-562 leukemia 2.07% | MDA-MB-231 breast -14.9% | SF-295 CNS -52% | UACC-257 melanoma -3.41%

Cn1c(=O)[nH]c(=O)c2nc3c(nc21)-c1ccccc1C3=O
inactive: NCI-H23 lung 95.6% | NCI-H226 lung 92.2% | NCI-H322M lung 102% | HOP-62 NSCLC 94.3% | NCI-H460 lung 102% | HOP-92 NSCLC 100% | NCI-H522 lung 96.4% | A549/ATCC NSCLC 106% | 786-0 renal 101% | COLO 205 colon 114% | DU-145 prostate 104% | K-562 leukemia 99% | MALME-3M melanoma 102% | MDA-MB-231 breast 101% | RXF 393 renal 99.3% | SF-268 CNS 99.3% | SF-295 CNS 97.7% | SF-539 CNS 95.8% | UACC-257 melanoma 102% | M14 melanoma 99.4%

CN1C(=O)/C(=C/c2ccc(C(=O)Nc3ncc(Cc4cccc(C(F)(F)F)c4)s3)cc2)SC1=S
inactive: NCI-H23 lung 37.5% | NCI-H226 lung 58% | NCI-H322M lung 69.5% | HOP-62 NSCLC 58.5% | NCI-H460 lung 30.1% | HOP-92 NSCLC 27.3% | NCI-H522 lung 35.5% | A549/ATCC NSCLC 47.4% | 786-0 renal 65% | COLO 205 colon 53% | DU-145 prostate 68.5% | K-562 leukemia 48.2% | MALME-3M melanoma 32.2% | MDA-MB-231 breast 69.1% | RXF 393 renal 26.9% | SF-268 CNS 59.3% | SF-295 CNS 26.4% | SF-539 CNS 56.3% | UACC-257 melanoma 71.7% | M14 melanoma 16.4%

N#Cc1c(-c2ccccc2)nc2c(c(-c3ccc(Cl)cc3)nn2-c2ccccc2)c1-c1ccc([N+](=O)[O-])cc1
inactive: NCI-H23 lung 96% | NCI-H226 lung 94.7% | NCI-H322M lung 97% | HOP-62 NSCLC 94.7% | NCI-H460 lung 103% | HOP-92 NSCLC 103% | NCI-H522 lung 91.7% | A549/ATCC NSCLC 100% | 786-0 renal 110% | COLO 205 colon 110% | DU-145 prostate 101% | K-562 leukemia 101% | MALME-3M melanoma 101% | MDA-MB-231 breast 102% | RXF 393 renal 109% | SF-268 CNS 98.6% | SF-295 CNS 98.7% | SF-539 CNS 95.9% | UACC-257 melanoma 96.2% | M14 melanoma 97.9%

Cc1nc2sc(C(=O)Nc3cccc(Cl)c3C)c(N)c2cc1C(=O)/C=C/c1ccccc1
active: NCI-H226 lung -52.2% | HOP-62 NSCLC -11.2% | NCI-H460 lung -25.3% | HOP-92 NSCLC 1.05% | NCI-H522 lung -49.8% | 786-0 renal -51.1% | COLO 205 colon -5.18% | DU-145 prostate 5.7% | MDA-MB-231 breast -38.4% | RXF 393 renal -82.8% | SF-268 CNS 4.07% | SF-295 CNS -14.8% | SF-539 CNS -25.5% | M14 melanoma -15.9%
inactive: NCI-H23 lung 28.6% | NCI-H322M lung 19.1% | A549/ATCC NSCLC 10.1% | K-562 leukemia 10.2% | MALME-3M melanoma 39.7% | UACC-257 melanoma 64.2%
